# Screening data deposited in PubChem BioAssay by National Center for Advancing Translational Sciences (NCATS).
# Rows were chosen to be rich in hits. Some 12% of all compounds tested hit in one or more screens of this group.
# JMJD2A Tudor = qHTS Assay for Inhibitors of JMJD2A-Tudor Domain | Lysine-specific demethylase 4A (Homo sapiens), O75164 | AlphaScreen JMJD2A-Tudor / H3K4me3 peptide binding | Potency, µM (highest dose often 114 µM), without a hit: at the highest dose activity change, negative = inhibition, actives largely listed as inhibitors | 390,000 tested, 4.4% active; also: % is scaled to controls: 0 for no effect and ±100 for the full control effect; nearly all actives have a fitted effect of over 50% in size
# Sfp inh = qHTS Assay for Inhibitors of Bacillus subtilis Sfp phosphopantetheinyl transferase (PPTase) | 4'-phosphopantetheinyl transferase ffp (Bacillus subtilis), Q9F4F7 | Biochemical Sfp PPTase activity, qHTS | Potency, µM, for the others: largest response in the series, negative = inhibition, hits mostly inhibitors | 310,000 tested, 3.5% active;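 also: the enzyme is Sfp with the accession as filed and its product quenches rhodamine fluorescence; 0% = enzyme reaction without inhibitor and -100% = no enzyme wells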
#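 Buffer: 50 mM Hepes-Na pH 7.6, 10 mM MgCl2, 0.01% Nonidet P-40, 0.01% BSA. Enzyme 15 nM, pre-exposed to compound 15 min; substrates then added and fluorescence change tracked over 30 min.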
# HP1b binding inh = HTS for Inhibitors of HP1-beta Chromodomain Interactions with Methylated Histone Tails; Chromobox protein homolog 1 (Homo sapiens), P83916; AlphaScreen HP1-beta / biotin-H3K9me3 peptide binding; Potency, µM (doses to about 114 µM), for the others: at the highest dose activity change, negative = inhibition, actives largely listed as inhibitors; 390,000 tested, 0.56% active; also: nearly all actives have a fitted effect of over 70% in size
# Target sequence (P83916 whole entry, looked up): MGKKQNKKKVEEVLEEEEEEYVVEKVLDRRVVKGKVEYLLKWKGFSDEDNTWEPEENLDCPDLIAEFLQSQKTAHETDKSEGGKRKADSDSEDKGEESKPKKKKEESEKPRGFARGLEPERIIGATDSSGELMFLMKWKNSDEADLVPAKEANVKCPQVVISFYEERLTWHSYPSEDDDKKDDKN
#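 HP1-beta protein (50 nM final) preincubated 30 min at room temperature with biotinylated H3(1-18)K9me3 peptide (50 nM) in PBS pH 7.4, 0.01% Tween-20, then compound added for 30 min. AlphaScreen streptavidin donor/nickel chelate acceptor beads (10 ug/mL final), 30 min dark, luminescence read.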
# G9a inh = qHTS Assay for Inhibitors of Histone Lysine Methyltransferase G9a | G9a H3K9 monomethylation, AlphaScreen, 2 h | Potency, µM (titrated, usually from 102 µM), for inactives: top-dose activity, negative = inhibition, most hits filed as inhibitors | 350,000 tested, 8.8% active | AID 504332, 2011; also: % is scaled to controls: 0 for no effect and ±100 for the full control effect; nearly all actives have a fitted effect of over 75% in size
# Target sequence (Q96KQ7 913-1193 limits assumed): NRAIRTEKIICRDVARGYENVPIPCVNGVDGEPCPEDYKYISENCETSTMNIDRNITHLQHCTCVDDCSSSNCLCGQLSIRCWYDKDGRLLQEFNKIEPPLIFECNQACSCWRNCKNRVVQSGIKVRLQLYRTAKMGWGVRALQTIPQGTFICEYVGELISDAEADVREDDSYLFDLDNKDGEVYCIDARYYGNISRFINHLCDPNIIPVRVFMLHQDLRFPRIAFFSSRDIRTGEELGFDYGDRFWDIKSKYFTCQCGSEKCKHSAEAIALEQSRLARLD
#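 G9a (20 nM) was preincubated 15 min with compound, then reacted 2 h at room temperature with 500 nM biotin-H3K9 peptide and 20 µM SAM. Monomethyl-H3K9 detected by AlphaScreen using anti-H3K9me1 antibody.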
# BAZ2B block = qHTS Assay for Inhibitors of BAZ2B; Bromodomain adjacent to zinc finger domain protein 2B (Homo sapiens), Q9UIF8; AlphaScreen BAZ2B-H3K14Ac peptide displacement; Potency, µM (doses to about 114 µM), without a hit: at the top dose activity change, negative = inhibition, usual class: inhibitors; 360,000 tested, 4.4% active; also: % is scaled to controls: 0 for no effect and ±100 for the full control effect; nearly all actives have a fitted effect of over 60% in size
#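 Inhibition is scored as reduced AlphaScreen emission. The BAZ2B/b-H3(5-23)K14Ac complex (50 nM each) in PBS pH 7.4, 0.01% Tween-20 meets compound (up to 110 uM) for 30 min at RT before bead addition.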
# * = called active by the depositor; i = inactive; ? = inconclusive; / = not tested or not shown; ! = not confirmed by another sample; [ ] = dose if it differs, or a comment. Calls follow the shape of the dose curve; as a rule, active = well fitted curve in the direction sought with a large enough effect; inconclusive = small, poorly fitted or top-dose-only effect, or another doubt; inactive = no such curve, though single readings can be large; an effect the other way counts as inactive or inconclusive. Potency is read from the fitted curve at half-maximal effect.
SMILES,JMJD2A Tudor,Sfp inh,HP1b binding inh,G9a inh,BAZ2B block
O=C1c2ccccc2-c2onc3ccc(NCc4ccco4)c1c23,?,-15.3%,i,i,111.9%
Cc1[nH]c2ccccc2c1/C=N/Nc1ccc(F)cc1F,/,5.5%,/,31.6µM*,44.7µM*
COCc1cc(=O)n2[nH]c(N)nc2n1,-30.7%,-6.1%,26.2%,/,50.1µM*
CCCCn1c(Nc2ccccc2)nc2ccccc21,-8.5%,15.0%,7.6%,3.6%,4.3%
COc1ccccc1CNC(=O)c1cnc(N(C)C)nc1,-9.3%,/,9.2%,23.1%[59 µM],-6.2%
Cc1ccc(-c2csc(N3CCN(c4cc5c(cc4Cl)nc(C(C)N)n5CCCO)CC3)n2)cc1 (stereo unspecified),-35.7%,-4.9%,34.8%,13.3%,-31.3%
Cc1cc(Cl)ccc1Oc1ncnc2onc(C)c12,-25.2%,-0.2%,27.9%,1.9%,-10.5%
Cc1ccc(-n2ncc3c(NCc4ccco4)ncnc32)c(C)c1,-26.9%,-0.3%,23.9%,50.1µM*,?
COc1ccccc1NCCC(=O)O,-8.1%[11.4 µM],10.4%,45.0%,-3.5%,-12.2%
O=C(O)c1ccc(NS(=O)(=O)c2cc(Cl)ccc2Cl)cc1,0.7%,10.3%,46.8%,-4.7%,-19.6%
COC(=O)/C=C/c1cc(O)ccc1O,/,50.1µM*,/,2.82µM*,/
CCCCN1C[C@H](C)[C@@H](CC(=O)NCc2ccccc2)C1=O,-11.4%,16.6%,62.0%,44.7µM*,-25.0%
CCOC(=O)C1=C(C)N(CC(C)C)C(=O)C1,4.3%,15.9%,21.3%,6.2%,-3.1%
COc1ccc(OCc2nc(C#N)c(N3CCN(c4ccc(OC)cc4)CC3)o2)cc1,?,2.5%,-7.2%,11.2µM*,?
O=C(O)CCN1/C(=C/C=Nc2ccccc2)Oc2ccccc21,56.2µM*,-14.0%,28.0%,?,/
O=C(NC(=S)Nc1ccccn1)c1ccco1,?,56.2µM*,21.8%,-7.3%,2.1%
COc1ccc(-c2csc3ncnc(N4CCN(c5ccccc5OC)CC4)c23)cc1,?,-2.9%,?,44.7µM*,-35.2%
CCOC(=O)C1C(c2cc(OC)c(OC)c(OC)c2)NC(=S)NC1(O)C(F)(F)F (stereo unspecified),0.0%,79.4µM*,-15.9%,?,-6.6%
CCOC(=O)c1c(-c2ccccc2)c[nH]c1C,-30.3%,/,-33.3%,/,/
N[C@H](CO)C(=O)O,/,-3.6%,/,11.9µM*!,/
CC(C)c1[nH]nc2c1C(c1ccc(OC(=O)c3ccco3)cc1)C(C#N)=C(N)O2 (stereo unspecified),-31.0%,8.1%,11.7%,50.1µM*,-28.8%
CCOc1ccc(OCC)c(NC(=O)C2C3C=CC(O3)C2C(=O)NCc2ccco2)c1 (stereo unspecified),?,-2.0%,-14.0%,50.1µM*,?
COc1ccc(OC)c(N=c2ssnc2Cl)c1,?,8.91µM*,?,1.12µM*,25.1µM*
CCN1CCN(c2oc(-c3ccc(COc4ccccc4C)o3)nc2C#N)CC1,50.1µM*,/,?,5.1%[59 µM],11.4%
COc1cc(C(=O)OCC(=O)Nc2cccc(S(=O)(=O)N3CCOCC3)c2)ccc1OCC(C)C,-10.3%,/,29.8%,2.6%[0.501 µM],4.2%
